Experimental data reported in PubChem BioAssay (EPA / NIEHS).
Results filed as inconclusive are left out. Calls of active or inactive are those of the source. How the source made its calls, unless noted: active means hit-call score of the fitted dose curve at least 0.9, where 1 is the maximum; inconclusive means response in the unintended direction; inactive means score below 0.9.

Target: Retinoic acid receptor alpha (Homo sapiens) (UniProt P10276)
Assay: ATG_RARa_TRANS: Attagene TRANS-FACTORIAL HepG2 Assay for human Retinoic Acid Receptor alpha (RARa) (AID 2283005)
Conditions: not given
Summary of the method: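 HepG2 cells transiently transfected with multiple reporter units expressing chimeric RARα-GAL4 fusion, with GAL4-UAS-driven reporters. After 24 h compound exposure, reporter mRNA induction quantified by RT-PCR and capillary electrophoresis with fluorescent labeling; gain-of-signal fitted relative to DMSO control.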

Chain of Retinoic acid receptor alpha (Homo sapiens) (P10276 whole entry, looked up): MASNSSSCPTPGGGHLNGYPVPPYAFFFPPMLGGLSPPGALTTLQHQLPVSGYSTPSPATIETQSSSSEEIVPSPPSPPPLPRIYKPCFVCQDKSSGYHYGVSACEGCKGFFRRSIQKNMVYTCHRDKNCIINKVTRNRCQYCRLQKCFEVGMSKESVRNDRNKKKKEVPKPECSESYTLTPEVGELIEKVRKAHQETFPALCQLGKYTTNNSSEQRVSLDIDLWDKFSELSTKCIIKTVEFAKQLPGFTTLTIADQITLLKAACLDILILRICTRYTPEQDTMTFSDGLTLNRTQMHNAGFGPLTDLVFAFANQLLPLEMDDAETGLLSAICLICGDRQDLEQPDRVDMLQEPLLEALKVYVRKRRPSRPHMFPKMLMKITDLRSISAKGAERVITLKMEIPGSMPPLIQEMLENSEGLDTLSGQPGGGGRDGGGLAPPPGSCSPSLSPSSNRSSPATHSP

Structure (SMILES)	outcome
Cc1c(-c2cccnc2)c2ccccc2n1CCCCC(=O)O	inactive
Cc1ccc(C)c(O)c1	inactive
Cc1ccc(S(=O)(=O)O)cc1C	inactive
CC(C)c1cccc(C(C)C)c1N1C(=O)c2ccc(O)cc2C1=O	inactive
Cn1cnc([N+](=O)[O-])c1Sc1ncnc2nc[nH]c12	inactive
CNCc1ccc(NC(=O)c2c[nH]c3c2C(=O)CCC3)cc1	inactive
O=C1CCCCCN1	inactive
Cc1[nH]cnc1C[C@H]1CCc2c(C)c3ccccc3n2C1=O	inactive
CCNc1ccccc1	inactive
COC(=O)c1ccccc1O	inactive
NC(=O)NO	inactive

Read-out: not listed separately
Assay: BSK_3C_Proliferation: Cell Proliferation Assessment in the BioMAP Diversity Plus: 3C Assay (AID 2283006; active means hit-call score of the fitted dose curve at least 0.9, where 1 is the maximum; inactive means score below 0.9;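 on AC50: potency may reflect either rise or fall in cell number versus DMSO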)
Conditions: primary human endothelial cells (HUVEC)
Summary of the method: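 Proliferation of human vascular endothelial primary cells after 48 h dosing, quantified as SRB-stained protein at 560 nm relative to DMSO.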

Structure (SMILES)	AC50	outcome
CC[C@H]1CC[C@H](NCc2cc3c(cc2OC)[C@H]2C[C@H]2C(=O)N3C)[C@H](c2ccccc2)N1	28.6 µM (active)	
Oc1ccc2c(c1)-c1ccccc1C2	15.4 µM (active)	
Cc1ccc(C)c(O)c1		inactive
CCCCC(CC)COC(=O)CCCCCCCCC(=O)OCC(CC)CCCC (stereo not given)		inactive
Cc1ccc(S(=O)(=O)O)cc1C		inactive
Cc1ccc(N)cc1O		inactive
CCC(C)(C)C(=O)O[C@H]1C[C@@H](C)C=C2C=C[C@H](C)[C@H](CC[C@@H]3C[C@@H](O)CC(=O)O3)[C@H]21	4.32 µM (active)	
CCCCCCCCCCCCCCCO	14.7 µM (active)	
CC(O)CN(CCN(CC(C)O)CC(C)O)CC(C)O (stereo not given)		inactive
Clc1nc(Cl)c(Cl)c(Cl)c1Cl	20 µM (active)	
CCn1nc(Cc2ccccc2)cc1C1CCN(C[C@H]2C[C@H](N(C)[C@@H](C(=O)O)C(C)C)C[C@@H]2c2cccc(F)c2)CC1		inactive
O=C1CCCCCN1		inactive
COc1ccc(-n2nc(C(F)F)cc2-c2ccc(S(C)=O)cc2)cc1 (stereo not given)		inactive
Cc1[nH]cnc1C[C@H]1CCc2c(C)c3ccccc3n2C1=O	26.1 µM (active)	
O=C(O)c1cccc(N(Cc2cccnc2)c2ccc(OC(F)F)c(OC(F)F)c2)c1		inactive
Fc1ccccc1[C@@H](F)COC1CCC(Nc2ncnc3[nH]ncc23)CC1 (stereo not given in full)	29.3 µM (active)	
CCNc1ccccc1		inactive
COc1ccc2sc(C(=O)Nc3nnn[nH]3)c(OC(C)C)c2c1	9.42 µM (active)	
CNS(=O)(=O)c1cc(C(=O)N2CCC(CCN3C4CCC3CC(n3c(C)nc5ccccc53)C4)(c3cccc(F)c3)CC2)c(Cl)cc1F (stereo not given)	15.4 µM (active)	
O=c1n(CC2CO2)c(=O)n(CC2CO2)c(=O)n1CC1CO1 (stereo not given)	1.46 µM (active)	

Target: Peroxisome proliferator-activated receptor gamma (Homo sapiens) (UniProt P37231)
Assay: ATG_PPARg_TRANS: Attagene TRANS-FACTORIAL HepG2 Assay for human Peroxisome Proliferator-activated Receptor-gamma (PPARg) (AID 2283007)
Conditions: not given
Summary of the method: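 Transient transfection of HepG2 with GAL4-UAS-driven reporter units; chemical dosing 24 h; total RNA → oligo(dT) RT → PCR with reporter primers → 6-FAM primer extension → HpaI digest 2 h 37 C → capillary electrophoresis. Positive direction vs DMSO.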

Chain of Peroxisome proliferator-activated receptor gamma (Homo sapiens) (P37231 whole entry, looked up): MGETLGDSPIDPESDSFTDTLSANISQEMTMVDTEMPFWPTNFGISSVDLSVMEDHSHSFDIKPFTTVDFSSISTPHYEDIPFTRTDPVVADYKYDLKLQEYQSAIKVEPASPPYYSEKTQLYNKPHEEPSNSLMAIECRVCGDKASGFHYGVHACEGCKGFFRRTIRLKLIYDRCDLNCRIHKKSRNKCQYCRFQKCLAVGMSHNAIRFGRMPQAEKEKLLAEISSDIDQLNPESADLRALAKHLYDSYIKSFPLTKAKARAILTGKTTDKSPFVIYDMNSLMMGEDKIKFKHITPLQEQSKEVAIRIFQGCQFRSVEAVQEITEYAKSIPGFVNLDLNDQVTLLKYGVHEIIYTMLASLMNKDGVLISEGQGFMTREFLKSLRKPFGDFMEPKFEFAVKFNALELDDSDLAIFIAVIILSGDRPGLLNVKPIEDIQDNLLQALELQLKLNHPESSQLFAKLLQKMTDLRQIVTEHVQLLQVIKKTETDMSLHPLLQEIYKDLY

Structure (SMILES)	outcome	AC50
CC[C@H]1CC[C@H](NCc2cc3c(cc2OC)[C@H]2C[C@H]2C(=O)N3C)[C@H](c2ccccc2)N1	inactive	
Oc1ccc2c(c1)-c1ccccc1C2	inactive	
Cc1c(-c2cccnc2)c2ccccc2n1CCCCC(=O)O		22.4 µM (active)
Cc1ccc(C)c(O)c1	inactive	
CCCCC(CC)COC(=O)CCCCCCCCC(=O)OCC(CC)CCCC (stereo not given)	inactive	
Cc1ccc(S(=O)(=O)O)cc1C	inactive	
CCC(C)(C)C(=O)O[C@H]1C[C@@H](C)C=C2C=C[C@H](C)[C@H](CC[C@@H]3C[C@@H](O)CC(=O)O3)[C@H]21	inactive	
CC(C)c1cccc(C(C)C)c1N1C(=O)c2ccc(O)cc2C1=O	inactive	
CCCCCCCCCCCCCCCO	inactive	
Cn1cnc([N+](=O)[O-])c1Sc1ncnc2nc[nH]c12		39.9 µM (active)
CNCc1ccc(NC(=O)c2c[nH]c3c2C(=O)CCC3)cc1	inactive	
Clc1nc(Cl)c(Cl)c(Cl)c1Cl		3.02 µM (active)
CCn1nc(Cc2ccccc2)cc1C1CCN(C[C@H]2C[C@H](N(C)[C@@H](C(=O)O)C(C)C)C[C@@H]2c2cccc(F)c2)CC1	inactive	
COc1ccc(-n2nc(C(F)F)cc2-c2ccc(S(C)=O)cc2)cc1 (stereo not given)	inactive	
O=C(O)c1cccc(N(Cc2cccnc2)c2ccc(OC(F)F)c(OC(F)F)c2)c1		6.66 µM (active)
Fc1ccccc1[C@@H](F)COC1CCC(Nc2ncnc3[nH]ncc23)CC1 (stereo not given in full)	inactive	
CCNc1ccccc1	inactive	
COc1ccc2sc(C(=O)Nc3nnn[nH]3)c(OC(C)C)c2c1		22.9 µM (active)
CCOC(=O)COc1ccc2c(c1)CC(NCC(O)c1cccc(Cl)c1)CC2 (stereo not given)		21.7 µM (active)
O=c1n(CC2CO2)c(=O)n(CC2CO2)c(=O)n1CC1CO1 (stereo not given)	inactive	
CN(C)c1ccc(Cc2ccc(N(C)C)cc2)cc1		23.1 µM (active)

Target: Nuclear receptor subfamily 1 group I member 2 (Homo sapiens) (UniProt O75469)
Assay: ATG_PXR_TRANS: Attagene TRANS-FACTORIAL HepG2 Assay for human Pregnane X Receptor (PXR) (AID 2283008)
Conditions: not given
Summary of the method: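 Fluorescence intensity of FAM-labelled, HpaI-digested reporter amplicons, separated by capillary electrophoresis, quantifies induction. HepG2 cells with PXR-Gal4 trans-reporter system were exposed 24 h; DMSO defines baseline.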

Chain of Nuclear receptor subfamily 1 group I member 2 (Homo sapiens) (O75469 whole entry, looked up): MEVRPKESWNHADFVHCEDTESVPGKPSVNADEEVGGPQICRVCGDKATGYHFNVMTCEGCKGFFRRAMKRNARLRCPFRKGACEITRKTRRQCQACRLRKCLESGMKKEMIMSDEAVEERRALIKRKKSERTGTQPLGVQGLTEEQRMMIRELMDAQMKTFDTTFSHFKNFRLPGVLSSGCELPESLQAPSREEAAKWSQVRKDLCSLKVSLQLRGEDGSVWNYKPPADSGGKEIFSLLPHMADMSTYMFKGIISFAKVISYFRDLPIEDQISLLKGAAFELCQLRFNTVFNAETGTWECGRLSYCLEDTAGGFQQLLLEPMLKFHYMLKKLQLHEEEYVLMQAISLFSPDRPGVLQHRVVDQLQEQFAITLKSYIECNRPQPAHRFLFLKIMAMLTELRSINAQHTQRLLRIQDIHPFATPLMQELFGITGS

Structure (SMILES)	AC50	outcome
CC[C@H]1CC[C@H](NCc2cc3c(cc2OC)[C@H]2C[C@H]2C(=O)N3C)[C@H](c2ccccc2)N1	3.94 µM (active)	
Oc1ccc2c(c1)-c1ccccc1C2		inactive
Cc1c(-c2cccnc2)c2ccccc2n1CCCCC(=O)O		inactive
Cc1ccc(C)c(O)c1		inactive
CCCCC(CC)COC(=O)CCCCCCCCC(=O)OCC(CC)CCCC (stereo not given)		inactive
Cc1ccc(S(=O)(=O)O)cc1C		inactive
Cc1ccc(N)cc1O		inactive
CC(C)c1cccc(C(C)C)c1N1C(=O)c2ccc(O)cc2C1=O	0.242 µM (active)	
Cn1cnc([N+](=O)[O-])c1Sc1ncnc2nc[nH]c12	29.8 µM (active)	
CC(O)CN(CCN(CC(C)O)CC(C)O)CC(C)O (stereo not given)		inactive
CCn1nc(Cc2ccccc2)cc1C1CCN(C[C@H]2C[C@H](N(C)[C@@H](C(=O)O)C(C)C)C[C@@H]2c2cccc(F)c2)CC1		inactive
O=C1CCCCCN1		inactive
COc1ccc(-n2nc(C(F)F)cc2-c2ccc(S(C)=O)cc2)cc1 (stereo not given)		inactive
Cc1[nH]cnc1C[C@H]1CCc2c(C)c3ccccc3n2C1=O		inactive
O=C(O)c1cccc(N(Cc2cccnc2)c2ccc(OC(F)F)c(OC(F)F)c2)c1	11.1 µM (active)	
Fc1ccccc1[C@@H](F)COC1CCC(Nc2ncnc3[nH]ncc23)CC1 (stereo not given in full)		inactive
CCNc1ccccc1		inactive
COc1ccc2sc(C(=O)Nc3nnn[nH]3)c(OC(C)C)c2c1		inactive
CCOC(=O)COc1ccc2c(c1)CC(NCC(O)c1cccc(Cl)c1)CC2 (stereo not given)		inactive
COC(=O)c1ccccc1O	24.9 µM (active)	
CNS(=O)(=O)c1cc(C(=O)N2CCC(CCN3C4CCC3CC(n3c(C)nc5ccccc53)C4)(c3cccc(F)c3)CC2)c(Cl)cc1F (stereo not given)	0.779 µM (active)	
NC(=O)NO		inactive
CN(C)c1ccc(Cc2ccc(N(C)C)cc2)cc1		inactive
